Cruzain noTriton: blocks cruzain activity in detergent-free assay; purified cruzain, Z-FR-AMC fluorescence, no detergent; Potency, µM, inactives show max response, negative = inhibition, hits mostly inhibitors; AID 1476; actives 2.3% (n = 200,000);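 further: plate controls were enzyme without inhibitor for no effect and buffer without enzyme for full effect; nearly all actives have a fitted effect of over 40% in size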
Target sequence (P25779 123-467 limits assumed): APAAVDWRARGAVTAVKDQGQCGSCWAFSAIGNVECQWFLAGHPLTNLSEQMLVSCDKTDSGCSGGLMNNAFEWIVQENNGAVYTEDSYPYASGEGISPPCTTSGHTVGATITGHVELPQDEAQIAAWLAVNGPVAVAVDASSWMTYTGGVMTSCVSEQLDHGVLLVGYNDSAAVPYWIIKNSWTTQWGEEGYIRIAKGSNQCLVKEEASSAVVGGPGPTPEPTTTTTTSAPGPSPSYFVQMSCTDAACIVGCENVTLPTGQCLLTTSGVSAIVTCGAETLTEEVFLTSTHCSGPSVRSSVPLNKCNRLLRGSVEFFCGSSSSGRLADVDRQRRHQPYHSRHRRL
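Detergent-free condition (0.00005% Triton X-100) in acetate buffer pH 5.5 with DTT. 1.5 nM enzyme and compound were pre-mixed 15 min, then 2 uM Z-FR-AMC substrate added; reaction progress from fluorescence change between first and third reads (60 s).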
Cruzain Triton: cruzain (T. cruzi) inhibition with detergent | AID 1478 | purified cruzain, Z-FR-AMC fluorescence, 0.01% Triton | actives 0.43% (n = 200,000) | Potency, µM, for inactives: max response, negative = inhibition, most hits filed as inhibitors;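 further: plate controls were neutral wells for no effect and buffer without enzyme for full effect; nearly all actives have a fitted effect of over 40% in size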
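Detergent-containing run (0.01% Triton X-100) in acetate buffer pH 5.5 with 5 mM DTT: enzyme at 1.5 nM final, 15 min compound preincubation at room temperature, then 2 uM Z-FR-AMC substrate. Activity taken as 60 s fluorescence increase at 360/450 nm.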
Starred values were filed as active, the others as inactive; ? = inconclusive. An excerpt weighted towards active compounds, which were near 2.6% of everything screened. The call rests on the fitted dose curve; in most records, active means well fitted curve in the direction sought with a large enough effect; inconclusive means small, poorly fitted or top-dose-only effect, or another doubt; inactive means no such curve, though single readings can be large; an effect the other way counts as inactive or inconclusive. Potency means the concentration at half of the fitted maximal effect.

SMILES | Cruzain noTriton | Cruzain Triton
Cc1ccc(C(=O)Oc2coc(CSc3nnc(NC(=O)c4cccs4)s3)cc2=O)cc1 | 25µM* | -1%
Cc1cc(C)n2nc(-c3ccc(F)cc3)nc2n1 | -6% | 7%
CCOC(=O)c1cc([N+](=O)[O-])c([N+](=O)[O-])cc1NC(C)=O | 19% | -6%
CCOc1ccc(CNCc2c(C(=O)O)n(Cc3ccccc3C)c3cc(OC)ccc23)cc1OC | 1% | 0%
Cc1cccc(CCNc2nc3ccccc3n3nnnc23)c1 | -12% | 4%
O=C(Nc1nnc(CC2=CCCCC2)s1)c1cccs1 | -9% | -2%
Cc1ccc(-c2csc(NC(=O)CSc3nnc4c(n3)[nH]c3ccccc34)n2)cc1 | 16µM* | -10%
COc1cc(/C=N/NC(N)=S)ccc1OCC(=O)Nc1ccc(C)c(C)c1 | 13µM* | 16µM*
NCCSC[C@H](N)C(=O)O | 6% | -1%
CCOc1ccccc1NC(c1nnc(-c2ccccc2)o1)c1ccc(F)cc1Cl (stereo unspecified) | -10% | -5%
CC(C)(COCC1CO1)COCC1CO1 (stereo unspecified) | -2% | 5%
Cc1nc(N2CCCC2)c2c(C(=O)Nc3cccc(Cl)c3C)c(C)oc2n1 | 26% | -7%
Cc1nc(N2CCOCC2)c2nc(-c3ccccc3)n(CC3CCN(C)CC3)c2n1 | -1% | 7%
COc1ccc(C2CC(c3ccccc3)=NN2c2ccc(N)cc2)cc1 (stereo unspecified) | 20µM* | -10%
CCOc1ccc(S(=O)(=O)c2cn(Cc3ccc(C)cc3)c3ccc(OC)cc3c2=O)cc1 | 2% | -7%
O=C1C2CCCN2C(=O)N1CCCCN1CCN(c2cccc(Cl)c2)CC1 (stereo unspecified) | -3% | -3%
Cc1c(N=Cc2cccs2)c(=O)n(-c2ccccc2)n1C | -9% | 4%
C[C@@]1([C@@H](NC(=O)c2cccs2)c2ccc(-c3ccccc3)cc2)C[C@H]1C1CCCCC1 | 7.9µM* | -2%
O=C(Nc1ccc(Cl)cc1)[C@@H]1[C@@H]2C(=O)N(c3ccc4ccccc4c3)C(=O)[C@@H]2[C@H]2C=CC=NN21 | 16µM* | -7%
Cc1cc(C)cc(NC(=O)c2sc3nc[nH]c(=O)c3c2C)c1 | 1% | -3%
CN(Cc1ccco1)c1ccnc(-c2ccccc2C(F)(F)F)n1 | 2% | 1%
O=C(c1ccccc1)c1nn(-c2cccc(Cl)c2)c2nc(-c3ccccc3)cc(=O)n12 | 25µM* | 4%
COc1cccc(-c2nn(-c3ccccc3)cc2C(=O)O)c1 | -1% | 4%
CSc1nc2c(c(=O)[nH]1)C(c1cccs1)C1=C(CCCC1=O)N2 (stereo unspecified) | 3% | -1%
O=C(CNC(=O)c1cccc(F)c1)OCC(=O)N1CCCCC1 | ? | 25µM*
SMILES | Cruzain noTriton | Cruzain Triton
Cc1cc2nc3[nH]c4c(Cl)cc(Cl)cc4c3nc2cc1C | 4% | 1%
Cc1ccc(Cl)cc1Nc1nc(-c2sc(NC(=O)c3cccc(Cl)c3)nc2C)cs1 | 4µM* | 11%
N#Cc1c(NC(NC(=O)c2ccco2)C(=O)c2ccccc2)sc2c1CCCC2 (stereo unspecified) | 25µM* | -4%
COc1ccc(Br)cc1C1CC(=O)N2CN(C)CSC2=C1C#N (stereo unspecified) | 2% | -6%
COc1ccc(/C=C2\CCCC3C2=NN(C(=O)COC(=O)CNC(=O)c2ccccc2)C3c2ccc(OC)cc2)cc1 (stereo unspecified) | 16µM* | -26%
COCCn1c(=N)c(C(=O)NCc2ccco2)cc2c(=O)n3ccccc3nc21 | ? | -5%
COc1ccc(NS(=O)(=O)c2ccc(O)c(C(=O)OCC(=O)Nc3ccc4c(c3)OCCO4)c2)cc1 | 7.9µM* | -3%
Cc1cc(C(=O)NCC(=O)OC(C(=O)Nc2cc(C(F)(F)F)ccc2Cl)c2ccccc2)ccc1[N+](=O)[O-] (stereo unspecified) | 32µM* | 4.5µM*
O=C(Nc1nnc(SCC(=O)N2CCOCC2)s1)c1ccccc1Cl | -9% | -5%
COc1cccc(N2CCN(CC(=O)NCc3cccs3)CC2)c1 | -3% | 1%
CN(C)CCNc1nc(-c2ccco2)c2c(c1C#N)CC(C)(C)OC2 | 4% | -5%
COc1ccc(/C=N/NC(=O)c2cccc([N+](=O)[O-])c2)cc1OC(=O)c1ccccc1 | 25µM* | -1%
COc1ccc(CCn2c(N)c(S(=O)(=O)c3cccs3)c3nc4ccccc4nc32)cc1OC | -3% | -10%
COc1ccc(CCNc2nc3c(-c4cccc(C)c4)nnn3c3ccccc23)cc1OC | 4% | 1%
O=C=Nc1ccc(Cl)c(Cl)c1 | ? | 0%
CCN(C(=O)C1CCN(S(=O)(=O)c2ccc3c(c2)CCCN3C(C)=O)CC1)c1cccc(C)c1 | ? | -1%
O=C(CSc1nnc2c(n1)[nH]c1ccccc12)Nc1ccc2c(c1)OCO2 | 25µM* | -6%
